About 83,000 compounds went through this panel and 20% of them were active in at least one assay; those are over-represented in the sample as a whole.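 Plates (96-well) were seeded with cells, treated with compound at one concentration, and incubated for 48 hours before percent growth was determined.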 Unmarked numbers belong to inactive results. Active and inactive are the calls of the source.

This assay concerns PC-3 prostate. In words: NCI-60 one-dose screen, 48 h (100 = growth as untreated, 0 = no growth, -100 = all killed). The following applies: 10 µM unless noted. On the procedure: Growth inhibition of the PC-3 human tumor cell line is measured as a screen for anti-cancer activity. Cells are grown in 96 well plates and exposed to the test compound for 48 hours. Compounds are tested at a single concentration, which is 10^-5 M for most compounds. The reported endpoint is percent growth (GI% or GIPRCNT), where numbers from 0 - 100% represent growth inhibition, and numbers from -100% - 0 represent cell death. For example, a value of 40 represents 60% growth inhibition. A value of 0 means no net growth occurred over the course of the experiment. A value of -40 indicates 40% of cells at the beginning of the experiment died by the end of the experiment. A value of -100 means all cells are dead at the end of the experiment.
NCI-60 Human Tumor Cell Lines Screen was performed using the standard one-dose NCI protocol, which is described in more detail at https://dtp.cancer.gov/discovery_development/nci-60/default.htm.
Compounds with GIPRCNT values below 10 were considered active. Activity score was based on GIPRCNT using the following formula: […]
Score is 0 for GIPRCNT values of 100 or above, 50 for GIPRCNT values of 0, and 100 for GIPRCNT values of -100.
`CCN1C(=O)N(CC)C2C1NN=c1s/c(=C3\C(=O)N(CCC(C)C)c4ccccc43)c(=O)n12` (stereo not given): the growth is 28.9%. Consider `Cc1ncc(C(=O)Nc2ccc(CN3CCN(C)CC3)c(C(F)(F)F)c2)cc1C#Cc1cnc(N)c2ncccc12`, for which the growth is 5.19% (active).

In the case of `O=C1/C(=C/c2ccc(O)c(O)c2)COc2ccc(-c3ccccc3)cc21`, the growth was 19.9%. With `COc1ccc(/C=C2\CN(C(=O)C(Cl)Cl)C/C(=C\c3ccc(OC)cc3)C2=O)cc1`, the growth was -8.13% (active). As for `CNC(=O)c1cc(Oc2cccc3nc(NC(=O)Nc4cc(C(F)(F)F)ccc4Cl)ccc23)ccn1`, the figure is 96.5%; as for `O=c1nc(-c2ccccc2)c2cc(-c3ccc(C(F)(F)F)nc3)ccc2[nH]1`, 96.2%; as for `CN1CCN(CCOc2ccc(-c3cnc4c(-c5ccc(F)cc5)cnn4c3)cc2)CC1`, 47.5%. Then `O=C1/C(=C/c2ccccn2)NC(=S)N1c1ccccc1Cl`, with 52.2%; and `Cc1cccc(N2CCC(=O)NC2=S)c1`, with 98.3%. In the case of `C=C1CC[C@@H]2[C@](C)(COC(C)=O)[C@H](OC(C)=O)CC[C@@]2(C)[C@@H]1CC(Nc1ccc(S(=O)(=O)NC(C)=O)cc1)C1=CCOC1=O` (stereo not given in full), the growth was 0.695% (active). Take `CSc1nn2c(-c3ccc4ccccc4c3)ccnc2c1C#N`: the growth was 45.8%. Then `COc1ccc(Cn2cc3c(c2-c2ccccc2)CCc2cnoc2-3)cc1`, with 27.4%; and `O=P(O)(O)OCC1OC(n2cnc3c(NCc4ccco4)ncnc32)C(O)C1O` (stereo not given), with 9.01% (active); and `CCOC(=O)c1nn(CC(O)c2ccccc2)c(NC(=O)Nc2cccc(F)c2)c1C` (stereo not given), with 92.5%. Then `COc1ccc(C[n+]2c3ccccc3n3c4ccc(N)cc4ccc32)c(OC)c1OC`, with 43.3%; and `CC(=O)Oc1ccc(OC(C)=O)c2ccccc12`, with 54.8%; and `CCNC(=O)Oc1ccc(/C(=C(/C)Cc2ccc(OC)cc2)c2ccc(OCCN3CCCCC3)cc2)cc1`, with 55.6%. Then `O=[N+]([O-])c1ccc(-c2cn3nc(-c4c[nH]c5ccccc45)sc3n2)cc1`, with 93.7%; and `CN(C)c1ccc(-c2nc(-c3ccccc3)c(-c3ccccc3)[nH]2)cc1`, with 76.9%; and `COc1ccc(C(=O)N2c3ccccc3Sc3ccccc32)c(C(F)(F)F)c1`, with 15.5%. Consider `CN1CCN(Cc2ccc(NC(=O)c3cncc(C#Cc4cnc(N)c5ccc(F)cc45)c3)cc2C(F)(F)F)CC1`, for which the growth was 18.6%. As for `Cc1nn(-c2cc(NC3CCC(O)CC3)c3c(=O)[nH]c(CCC(F)(F)F)cc3c2)c2c1C(=O)CC(C)(C)C2` (stereo not given), the figure is 55.4%. As for `COc1ccc(CNc2c3ccccc3nc3ccccc23)c(OC)c1`, the figure is 47.1%; as for `CC1(C)CC2=C3C=C[C@@H]4[C@@]5(C)CCC(=O)C(C)(C)[C@@H]5CC[C@@]4(C)[C@]3(C)CC[C@@]2(C(=O)O)C[C@H]1O`, 40.4%.

For the molecule `COC(=O)CC[C@@H]1O[C@@H](c2ccc(F)cc2)[C@@H](O)[C@H]1O`, the growth is 96.8%. Then `Cc1ccc(/C=C/C(=O)c2ccc(-n3cc(CN4CCN(c5cc6c(cc5F)c(=O)c(C(=O)O)cn6C5CC5)CC4)nn3)cc2)cc1`, with 89.6%.

`CCN1C(=O)N(CC)C2C1NN=c1s/c(=C\c3ccc[nH]3)c(=O)n12` (stereo not given): the growth is 19.6%. As to `O=C(Cc1ccc(/C=C/C(=O)c2ncc[nH]2)cc1)Nc1cc(C(F)(F)F)cc(C(F)(F)F)c1`, the growth was 85.3%.

As for `Cc1cccc(Oc2ccc(Nc3ncnc4ccc(NC(=O)CN5CCN(C)CC5)cc34)cc2Cl)c1`, the growth was 33.1%. Regarding `O=C(NC(Cc1nnc2n(Cc3ccccc3)c(=O)c3c4c(sc3n12)CCCC4)c1ccccc1)c1ccccc1` (stereo not given), the growth was 96.7%. Consider `O=C(O)/C=C/C(=O)Nc1cccc(Cn2nnc3cc(Cl)c(Cl)cc32)c1`, for which the growth is 102%.

Consider `COc1ccc2c(c1)c(/C(O)=C1\COC(=O)C1=O)cn2Cc1ccc(F)cc1`, for which the growth is 89.7%. In the case of `CCOc1ccc(-n2nc(C(=O)NCc3ccccc3OC)nc2-c2cc(OC)c(OC)c(OC)c2)cc1`, the growth is 24.6%. As for `O=S(=O)(NCCNc1nccc(-c2c(-c3ccc(F)c(O)c3)nc3sccn23)n1)c1ccc(F)cc1`, the figure is 29.9%. Then `Cc1ccc(-c2nc(-c3cn(C)c4ncccc34)cs2)cc1`, with -20.6% [100 µM] (active); and `O=C1Nc2c(C(=O)O)cccc2/C1=N/c1n[nH]c(=S)s1`, with 84.2%. Then `CC(=C(c1ccc(OCCN2CCCCC2)cc1)c1ccc(OCCN2CCCCC2)cc1)c1ccc(Cl)cc1`, with -82.4% (active). `Cn1ccc(=O)nc1`: the growth is 69.6%. Then `C=C(CNCCc1ccc(O)cc1)[C@@H]1CC[C@]2(CO)CC[C@]3(C)[C@H](CC[C@@H]4[C@@]5(C)CCC(=O)C(C)(C)[C@@H]5CC[C@]43C)[C@@H]12`, with 14.6%; and `O=C1Nc2ccccc2C1(c1c[nH]c2ccccc12)c1c[nH]c2ccccc12`, with -9.62% (active).

The values above are taken from PubChem BioAssay (NCI).
